# In the supplement of paper PMC6607015:
# Structures can show the parent of a compound that is named as a salt.
# Key:
# Conditions in all cases: compound concentration in added solution (µM; 5 µl added to 20 µl cells): 10; 18 h
# A431 [1] = assay: LBPA endosome anti-LBPA integrated intensity (sum per cell), Z-score; higher = more LBPA staining
# Outline: (§1)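 HeLa MZ or A431 cells (3,500/well in 20 µl) were seeded onto 5 µl of 10 µM compound solution in duplicate 384-well imaging plates, incubated 18 h, then fixed in 4% PFA. Cells were stained with 6C4 anti-LBPA antibody, filipin, propidium iodide and CellTracker green, and four 20× images were taken per well. MetaXpress segmentation gave per-cell integrated LBPA or filipin intensity, either whole-cell or within LBPA endosomes. Values are Z-scores normalised in AcuityXpress.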
# HeLa MZ [2] = assay: as above
# Outline: as §1
# A431 [3] = assay: whole-cell filipin (free cholesterol) integrated intensity, Z-score; higher = more cholesterol staining
# Outline: as §1
# HeLa MZ [4] = assay: as above
# Outline: as §1
# A431 [5] = assay: filipin (cholesterol) integrated intensity within LBPA endosomes, Z-score; higher = more cholesterol in LBPA endosomes
# Outline: as §1
# HeLa MZ [6] = assay: as above
# Outline: as §1
SMILES,LBPA endosome anti-LBPA integrated intensity (z-score) (A431 [1]),LBPA endosome anti-LBPA integrated intensity (z-score) (HeLa MZ [2]),whole-cell filipin (z-score) (A431 [3]),whole-cell filipin (z-score) (HeLa MZ [4]),filipin (z-score) (A431 [5]),filipin (z-score) (HeLa MZ [6])
COc1cc(OC)c(C(=O)CCCN2CCCC2)c(OC)c1 [Buflomedil hydrochloride],-0.502,0.473,-0.535,-0.534,-0.503,-0.263
Clc1ccc(C(c2ccccc2Cl)C(Cl)Cl)cc1 (stereo unspecified) [Mitotane],-0.586,-1.29,-0.251,-0.167,-0.511,-0.815
CN1CCN(CCCN2c3ccccc3Sc3ccc(C(F)(F)F)cc32)CC1 [Trifluoperazine dihydrochloride],1.83,-0.0806,-0.826,0.153,2.06,3.01
COc1ccc(OC)c(C(O)CNC(=O)CN)c1 (stereo unspecified) [Midodrine hydrochloride],-0.477,-0.609,-0.887,-1.05,-0.605,-0.723
CCCCC[C@H](O)/C=C/[C@H]1[C@H](O)CC(=O)[C@@H]1CCCCCCC(=O)O [Alprostadil],-0.322,-0.486,0.113,-0.324,-0.323,-0.34
N=C(N)N1CCc2ccccc2C1 [Debrisoquin sulfate],-0.566,-0.193,-0.719,-0.695,-0.556,-0.606
COC(=O)[C@@H]1[C@H]2C[C@H]3c4[nH]c5ccccc5c4CCN3C[C@@H]2CC[C@@H]1O [Yohimbine hydrochloride],-0.468,-0.264,-0.685,-0.575,-0.434,-0.333
Nc1nc(N)nc(-c2cc(Cl)ccc2Cl)n1 [Irsogladine maleate],-0.232,0.679,-0.0416,0.316,-0.334,-0.292
O=C(CCCN1CCC(O)(c2ccc(Br)cc2)CC1)c1ccc(F)cc1 [Bromperidol],2.59,2.09,1.76,1.12,2.09,1.82
CC(=O)[C@H]1CC[C@H]2[C@@H]3CCC4=CC(=O)CC[C@]4(C)[C@H]3CC[C@]12C [Progesterone],2.4,0.628,1.62,0.873,2.26,0.759
CC(=O)S[C@@H]1CC2=CC(=O)CC[C@]2(C)[C@H]2CC[C@@]3(C)[C@@H](CC[C@@]34CCC(=O)O4)[C@H]12 [Spironolactone],-0.583,-0.535,-0.744,-0.849,-0.526,-0.689
CCC(=O)OCC(=O)[C@@]1(OC(=O)CC)[C@@H](C)C[C@H]2[C@@H]3CCC4=CC(=O)C=C[C@]4(C)[C@@]3(Cl)[C@@H](O)C[C@@]21C [Beclomethasone dipropionate],-0.15,0.711,0.251,-0.00746,-0.116,0.00681
O=C(NC(Cc1cc(=O)[nH]c2ccccc12)C(=O)O)c1ccc(Cl)cc1 (stereo unspecified) [Rebamipide],-0.421,-0.707,-0.0406,0.196,-0.423,-0.367
CNC[C@H](O)[C@@H](O)[C@H](O)[C@H](O)CO [Meglumine],-0.671,-1.5,-0.386,-0.451,-0.555,-0.582
C=CC[N@@+]12CC[C@@]34c5ccccc5N5/C=C6/[C@H]7C[C@H]8[C@@]9(CC[N@@+]8(CC=C)C/C7=C/CO)c7ccccc7N(/C=C(/[C@@H](C[C@@H]31)/C(=C\CO)C2)[C@H]54)[C@@H]69 [Alcuronium chloride],-0.441,-0.288,0.269,2.33,-0.417,-0.254
CC(C)NCC(O)c1ccc2ccccc2c1 (stereo unspecified) [Pronethalol hydrochloride],0.244,-0.115,0.379,0.0476,-0.072,-0.11
Cc1cccc(C)c1NC(=O)C1CCCCN1C (stereo unspecified) [Mepivacaine hydrochloride],-0.256,0.0426,0.297,0.327,-0.328,-0.202
CC(C)(C)NC[C@@H](O)COc1cccc2c1CCCC2=O [(+) -Levobunolol hydrochloride],-0.326,1.33,-0.176,-0.0312,-0.353,0.0482
CC(Oc1c(Cl)cccc1Cl)C1=NCCN1 (stereo unspecified) [Lofexidine],-0.44,0.792,-0.761,-0.717,-0.424,-0.23
"CC(C)NCC(O)c1cc(O)cc(O)c1 (stereo unspecified) [Metaproterenol sulfate, orciprenaline sulfate]",-0.366,-0.417,-0.271,-0.375,-0.531,-0.465
Cc1cc(C)nc(NS(=O)(=O)c2ccc(N)cc2)n1 [Sulfamethazine sodium salt],-0.34,0.511,0.128,-0.158,-0.422,-0.588
CS(=O)(=O)c1ccc([C@@H](O)[C@@H](CO)NC(=O)C(Cl)Cl)cc1 [Thiamphenicol],-0.461,-0.533,-0.551,-0.526,-0.439,-0.625
NC(=O)N/N=C/c1ccc([N+](=O)[O-])o1 [Nitrofural],-0.562,-0.605,-0.633,-0.478,-0.506,-0.689

SMILES,LBPA endosome anti-LBPA integrated intensity (z-score) (A431 [1]),LBPA endosome anti-LBPA integrated intensity (z-score) (HeLa MZ [2]),whole-cell filipin (z-score) (A431 [3]),whole-cell filipin (z-score) (HeLa MZ [4]),filipin (z-score) (A431 [5]),filipin (z-score) (HeLa MZ [6])
CNC1(C)C2CCC(C2)C1(C)C (stereo unspecified) [Mecamylamine hydrochloride],-0.608,-1.35,-0.41,-0.324,-0.495,-0.557
CN(C)/N=N/c1[nH]cnc1C(N)=O [Dacarbazine],-0.547,-0.605,-0.746,-0.976,-0.487,-0.668
CC[N+](CC)(CC)CCOc1cccc(OCC[N+](CC)(CC)CC)c1OCC[N+](CC)(CC)CC [Gallamine triethiodide],-0.558,-0.807,-0.891,-0.384,-0.526,-0.576
N=C(N)N/N=C/c1c(Cl)cccc1Cl [Guanabenz acetate],2.17,0.543,1.23,-0.116,1.62,0.458
Cc1cc(C(C)(C)C)cc(C)c1CC1=NCCN1 [Xylometazoline hydrochloride],-0.127,0.671,0.316,0.463,0.0924,0.303
C#CCN(C)Cc1ccccc1 [Pargyline hydrochloride],-0.443,-0.371,-0.77,-0.65,-0.469,-0.441
CCC1(c2ccccc2)NC(=O)N(C)C1=O (stereo unspecified) [Mephenytoin],-0.412,-0.524,-0.0979,-0.325,-0.496,-0.516
CCN(CC)CCOCCOC(=O)C1(c2ccccc2)CCCC1 [Carbetapentane citrate],0.618,1.63,0.819,0.39,0.894,0.461
NC(=O)c1ncn([C@@H]2O[C@H](CO)[C@@H](O)[C@H]2O)n1 [Ribavirin],-0.391,-0.778,-0.377,-0.839,-0.376,-0.688
CC[C@@H]1C(=O)OC[C@@H]1Cc1cncn1C [Pilocarpine nitrate],-0.402,-0.0375,-0.715,-0.63,-0.502,-0.573
CC(C)(C)NCC(O)COc1cccc2c1CCC(=O)N2 (stereo unspecified) [Carteolol hydrochloride],-0.364,0.373,-0.558,-0.304,-0.479,-0.264
CCCC(CCC)C(=O)O [Valproic acid],-0.476,1.11,0.263,2.69,-0.401,-0.484
COc1ccccc1N1CCN(CCCNc2cc(=O)n(C)c(=O)n2C)CC1 [Urapidil hydrochloride],-0.297,0.724,-0.315,0.116,-0.29,-0.0207
Cc1c(N(C)CS(=O)(=O)O)c(=O)n(-c2ccccc2)n1C [Dipyrone],-0.646,-1.3,-0.336,-0.214,-0.539,-0.551
CCN(CC)Cc1cc(Nc2ccnc3cc(Cl)ccc23)ccc1O [Amodiaquin dihydrochloride dihydrate],2.13,2.23,0.894,-0.209,1.78,1.72
Clc1ccc(COC(Cn2ccnc2)c2ccc(Cl)cc2Cl)cc1 (stereo unspecified) [Econazole nitrate],0.0817,1.63,0.484,0.898,-0.0604,0.606
C#C[C@]1(O)CC[C@H]2[C@@H]3[C@H](C)CC4=C(CCC(=O)C4)[C@H]3CC[C@@]21C [Tibolone],-0.522,-0.57,-0.775,-0.295,-0.476,-0.561
O=C(O)COCCN1CCN(C(c2ccccc2)c2ccc(Cl)cc2)CC1 (stereo unspecified) [Cetirizine dihydrochloride],-0.494,-0.434,-0.716,-0.836,-0.508,-0.525
CC[N+](CC)(CC(=O)Nc1c(C)cccc1C)Cc1ccccc1 [Denatonium benzoate],-0.32,-0.985,-0.241,-0.0671,-0.379,-0.548
CC(C)NCC(O)c1ccc(NS(C)(=O)=O)cc1 (stereo unspecified) [Sotalol hydrochloride],-0.295,-0.419,0.181,0.261,-0.181,-0.219
CC(CN(C)C)C(C)(O)Cc1ccc(Cl)cc1 (stereo unspecified) [Clobutinol hydrochloride],-0.559,0.835,-0.328,-0.426,-0.624,-0.205
COc1ccccc1OCC(O)COC(N)=O (stereo unspecified) [Methocarbamol],-0.567,-0.641,-0.741,-0.777,-0.492,-0.501
C=C1/C(=C\C=C2/CCC[C@]3(C)[C@@H]([C@H](C)/C=C/[C@@H](O)C4CC4)CC[C@@H]23)C[C@@H](O)C[C@@H]1O [Calcipotriene],0.563,1.43,0.734,0.316,0.659,0.179
